Test results taken from PubChem BioAssay (EPA / NIEHS).
Where “and” joins values, the source holds several entries; their conditions need not be identical. Equal values may be shown once. The source holds several records for some structures; these can differ, active in one and inactive in another. Calls of active or inactive are those of the source. The calls were made as follows: active = hit-call score of the fitted dose curve at least 0.9, where 1 is the maximum; inactive = score below 0.9.

Assays:
[1] = read-out: C-C motif chemokine 2 (Homo sapiens) (UniProt P13500); assay: BSK_KF3CT_MCP1: BioMAP Diversity Plus: KF3CT Assay for Monocyte Chemoattractant Protein 1 (MCP1/CCL2) Biomarker Activity (AID 2283073); conditions: primary human keratinocytes with fibroblasts; actives raise or lower the signal
Outline: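 Human keratinocyte plus foreskin fibroblast primary co-culture exposed to chemical for 24 h. MCP-1 levels measured by ELISA. Bidirectional curve fitting relative to DMSO negative control as baseline.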

[2] = read-out: Matrix Metallopeptidase 9 (MMP9), MMP9 (gene 4318); assay: BSK_KF3CT_MMP9: BioMAP Diversity Plus: KF3CT Assay for Matrix Metallopeptidase 9 (MMP9) Biomarker Activity (AID 2283074); conditions: primary human keratinocytes with fibroblasts; actives raise or lower the signal;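 as to AC50: MMP9 protein level quantified by ELISA in the co-culture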
Outline: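 ELISA read-out of MMP-9 at 24 h post-dosing in a co-culture of human skin keratinocytes and foreskin fibroblasts. Gain or loss of signal was fitted in both directions against DMSO.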

[3] = read-out: urokinase plasminogen activator (uPA), PLAU (gene 5328); assay: BSK_KF3CT_uPA: BioMAP Diversity Plus: KF3CT Assay for urokinase plasminogen activator (uPA) Biomarker Activity (AID 2283075); conditions: primary human keratinocytes with fibroblasts; actives raise or lower the signal
Outline: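 Skin co-culture (keratinocytes + foreskin fibroblasts), human primary; 24 h post-dose; uPA by ELISA; gain/loss fit vs DMSO baseline.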

[4] = read-out: CD40, CD40 (gene 958); assay: BSK_LPS_CD40: BioMAP Diversity Plus: LPS Assay for CD40 Biomarker Activity (AID 2283076); conditions: primary human HUVEC with PBMC; actives raise or lower the signal
Outline: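 Primary human umbilical vein endothelial cells co-cultured with peripheral blood mononuclear cells, LPS-stimulated, were dosed with chemical and read 24 h later. CD40 levels were measured by ELISA and fitted bidirectionally against DMSO as negative control and baseline.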

[5] = read-out: E-selectin (Homo sapiens) (UniProt P16581); assay: BSK_LPS_Eselectin: BioMAP Diversity Plus: LPS Assay for Eselectin Biomarker Activity (AID 2283077); conditions: primary human HUVEC with PBMC; actives raise or lower the signal
Outline: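 Human umbilical vein endothelial cells co-cultured with peripheral blood mononuclear cells under LPS stimulation; E-selectin measured by ELISA 24 h after chemical dosing. Activity fitted bidirectionally against DMSO as negative control and baseline.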

[6] = read-out: Interleukin-8 (IL8), CXCL8 (gene 3576); assay: BSK_LPS_IL8: BioMAP Diversity Plus: LPS Assay for Interleukin-8 (IL8) Biomarker Activity (AID 2283078); conditions: primary human HUVEC with PBMC; actives raise or lower the signal
Outline: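 Human umbilical vein endothelial cells co-cultured with PBMC were stimulated with LPS; IL-8 levels were measured by ELISA 24 h after chemical dosing. Activity was fitted bidirectionally against DMSO as negative control and baseline.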

[7] = read-out: Interleukin-1 alpha (IL1a), IL1A (gene 3552); assay: BSK_LPS_IL1a: BioMAP Diversity Plus: LPS Assay for Interleukin-1 alpha (IL1a) Biomarker Activity (AID 2283080); conditions: primary human HUVEC with PBMC; actives raise or lower the signal
Outline: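 Human umbilical vein endothelial cells co-cultured with peripheral blood mononuclear cells were LPS-stimulated and exposed to test chemicals for 24 h. IL-1 alpha was quantified by ELISA, with bidirectional curve fitting against DMSO as the negative control and baseline.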

[8] = read-out: Monocyte Chemoattractant Protein-1 (MCP1), CCL2 (gene 6347); assay: BSK_LPS_MCP1: BioMAP Diversity Plus: LPS Assay for Monocyte Chemoattractant Protein-1 (MCP1) Biomarker Activity (AID 2283081); conditions: primary human HUVEC with PBMC; actives raise or lower the signal;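 as to AC50: co-culture stimulated with LPS; secreted MCP-1 protein quantified by ELISA in culture supernatant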
Outline: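 HUVEC plus PBMC co-culture (human primary cells, LPS system) exposed to test chemical for 24 h; MCP-1 measured by ELISA. Bidirectional curve fitting against DMSO baseline; parallel SRB total-protein staining flags overt cytotoxicity.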

[9] = read-out: Transforming growth factor beta 1 (TGFb1), TGFB1 (gene 7040); assay: BSK_KF3CT_TGFb1: BioMAP Diversity Plus: KF3CT Assay for Transforming growth factor beta 1 (TGFb1) Biomarker Activity (AID 2283072); conditions: primary human keratinocytes with fibroblasts; actives raise or lower the signal
Outline: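 Read-out: ELISA for TGF-b1 in keratinocyte/foreskin fibroblast human skin co-culture, 24 h after dosing; bidirectional curve fit vs DMSO baseline; gain or loss of signal scored.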

[10] = BSK_LPS_SRB: Viability Assessment in the BioMAP Diversity Plus: LPS Assay (AID 2283079); conditions: primary human HUVEC with PBMC;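 also: total protein by sulforhodamine B absorbance as a cytotoxicity measure; measured one day after compound addition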
Outline: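 Human umbilical vein endothelial cells co-cultured with PBMC (LPS system) were dosed for 24 h. Total protein was stained with 0.1% sulforhodamine B after 10% TCA fixation, read at 560 nm, and fitted bidirectionally against DMSO baseline.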

Measured: AC50

Chain of E-selectin (Homo sapiens) (P16581 whole entry, looked up): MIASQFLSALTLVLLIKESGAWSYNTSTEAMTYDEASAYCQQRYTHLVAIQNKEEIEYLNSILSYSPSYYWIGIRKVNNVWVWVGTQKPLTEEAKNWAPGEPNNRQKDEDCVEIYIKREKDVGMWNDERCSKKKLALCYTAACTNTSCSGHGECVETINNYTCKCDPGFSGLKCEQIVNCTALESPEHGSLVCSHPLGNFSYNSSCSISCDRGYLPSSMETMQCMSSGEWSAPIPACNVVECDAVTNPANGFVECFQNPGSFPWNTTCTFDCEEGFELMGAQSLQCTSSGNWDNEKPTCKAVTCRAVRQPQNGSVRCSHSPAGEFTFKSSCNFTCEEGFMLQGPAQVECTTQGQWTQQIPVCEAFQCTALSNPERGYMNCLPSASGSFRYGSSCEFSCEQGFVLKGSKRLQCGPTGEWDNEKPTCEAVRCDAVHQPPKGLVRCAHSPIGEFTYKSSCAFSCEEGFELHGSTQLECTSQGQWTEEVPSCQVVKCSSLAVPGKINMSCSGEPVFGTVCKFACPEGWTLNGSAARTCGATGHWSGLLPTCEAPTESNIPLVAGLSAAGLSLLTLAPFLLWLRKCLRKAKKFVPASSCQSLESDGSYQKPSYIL

FC(F)(F)C(F)(F)C(F)(F)C(F)(F)C(F)(F)C(F)(F)C(F)(F)I
inactive: [1] | [2] | [3] | [4] | [5] | [6] | [7] | [8]
active: [2] 244 nM

CC(=O)Nc1ccc(N=Nc2cc(C)ccc2O)cc1
not listed: [7] | [10]
inactive: all other assays above

O=C(CC(=O)C(F)(F)C(F)(F)F)C(F)(F)F
not listed: [9] | [10]
inactive: all other assays above

OCC(F)(F)C(F)(F)C(F)(F)C(F)(F)C(F)(F)C(F)F
not listed: [9] | [10]
inactive: all other assays above

FC(F)(F)C(F)(F)C(F)(F)C(F)(F)C(F)(F)C(F)(F)C(F)(F)C(F)(F)F
not listed: [7] | [9]
inactive: all other assays above

O=C(O)C(F)(F)C(F)(F)C(F)(F)C(F)(F)F
not listed: [7] | [9] | [10]
inactive: all other assays above

OCCCC(F)(F)C(F)(F)C(F)(F)C(F)(F)C(F)(F)C(F)(F)C(F)(F)F
active: [1] 27.3 µM and 42.9 µM | [2] 20 µM and 45 µM | [3] 22.8 µM and 47.2 µM | [4] 45.6 µM and 45.1 µM | [5] 50.6 µM and 43.6 µM | [6] 53.5 µM and 54.5 µM | [8] 44.7 µM and 44.2 µM

FC(F)(I)C(F)(F)C(F)(F)C(F)(F)I
active: [1] 50.9 µM and 46.8 µM and 48.7 µM | [2] 52 µM and 51.2 µM and 45.8 µM | [3] 49.5 µM and 45.8 µM and 54 µM
not listed: [7] | [9]
inactive: all other assays above

NC(=O)C(F)(F)C(F)(F)C(F)(F)C(F)(F)F
not listed: [9] | [10]
inactive: all other assays above

FC(F)(F)C(F)(F)C(F)(F)C(F)(F)C(F)(F)C(F)(F)C(F)(F)C(F)(F)CCS
not listed: [7] | [9]
inactive: all other assays above

O=S(=O)(OCCOC(F)(F)F)C(F)(F)F
not listed: [7] | [9] | [10]
inactive: all other assays above

O=C(O)C(F)(F)C(F)(F)C(F)(F)F
not listed: [9] | [10]
inactive: all other assays above

CCCCCCCCC(F)(F)C(F)(F)C(F)(F)C(F)(F)C(F)(F)C(F)(F)F
not listed: [7] | [9] | [10]
inactive: all other assays above

C=C(C)C(=O)OCCC(F)(F)C(F)(F)C(F)(F)C(F)(F)C(F)(C(F)(F)F)C(F)(F)F
not listed: [7] | [9]
inactive: all other assays above

OCC(F)(F)C(F)(F)C(F)(F)F
not listed: [7] | [9]
inactive: all other assays above

O=C(O)C(F)(OC(F)(F)C(F)(OC(F)(F)C(F)(F)C(F)(F)F)C(F)(F)F)C(F)(F)F (centres undefined)
not listed: [7] | [9] | [10]
inactive: all other assays above

OCC(F)(F)C(F)(F)C(F)(F)C(F)(F)C(F)(F)C(F)(F)F
not listed: [9] | [10]
inactive: all other assays above

C=CC(F)(F)C(F)(F)C(F)(F)C(F)(F)C(F)(F)C(F)(F)C(F)(F)C(F)(F)C=C
not listed: [9]
inactive: all other assays above

FC(F)(F)C(F)(F)C(F)(F)N(C(F)(F)C(F)(F)C(F)(F)F)C(F)(F)C(F)(F)C(F)(F)F
not listed: [9] | [10]
inactive: all other assays above
